PubChem BioAssay (NCI)
About 83,000 compounds went through this panel and 20% of them were active in at least one assay; those are over-represented in the sample as a whole.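 Single-dose data. Exposure time 48 hours. Values below 10 considered active.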

Columns and labels:
Assay in all cases: NCI-60 one-dose screen, 48 h (100 = growth as untreated, 0 = no growth, -100 = all killed)
Details in all cases: 10 µM unless noted
NCI-H23 lung = test system: NCI-H23 lung
NCI-H226 lung = test system: NCI-H226 lung
NCI-H322M lung = test system: NCI-H322M lung
HOP-62 NSCLC = test system: HOP-62 NSCLC
NCI-H460 lung = test system: NCI-H460 lung
HOP-92 NSCLC = test system: HOP-92 NSCLC
A549/ATCC NSCLC = test system: A549/ATCC NSCLC
786-0 renal = test system: 786-0 renal
COLO 205 colon = test system: COLO 205 colon
DU-145 prostate = test system: DU-145 prostate
K-562 leukemia = test system: K-562 leukemia
MALME-3M melanoma = test system: MALME-3M melanoma
MDA-MB-231 breast = test system: MDA-MB-231 breast
RXF 393 renal = test system: RXF 393 renal
SF-539 CNS = test system: SF-539 CNS
UACC-257 melanoma = test system: UACC-257 melanoma
M14 melanoma = test system: M14 melanoma
SF-268 CNS = test system: SF-268 CNS
SF-295 CNS = test system: SF-295 CNS
NCI-H522 lung = test system: NCI-H522 lung

Measured: growth

O=[N+]([O-])c1c(Cl)ncnc1Cl
inactive: NCI-H23 lung 111% | NCI-H226 lung 100% | NCI-H322M lung 125% | HOP-62 NSCLC 104% | NCI-H460 lung 93.2% | HOP-92 NSCLC 85.7% | A549/ATCC NSCLC 92.8% | 786-0 renal 109% | COLO 205 colon 113% | DU-145 prostate 110% | K-562 leukemia 109% | MALME-3M melanoma 104% | MDA-MB-231 breast 120% | RXF 393 renal 108% | SF-539 CNS 88.9% | UACC-257 melanoma 86% | M14 melanoma 118%

CC(=O)NC(CCC(=O)c1ccccc1)C(=O)O (stereo not given)
inactive: NCI-H23 lung 101% | NCI-H226 lung 91.1% | NCI-H322M lung 98.5% | HOP-62 NSCLC 76.2% | NCI-H460 lung 102% | HOP-92 NSCLC 97.6% | A549/ATCC NSCLC 63.3% | 786-0 renal 87.9% | COLO 205 colon 108% | DU-145 prostate 107% | K-562 leukemia 108% | MALME-3M melanoma 96.6% | MDA-MB-231 breast 107% | RXF 393 renal 105% | SF-268 CNS 101% | SF-295 CNS 101% | SF-539 CNS 91.2% | UACC-257 melanoma 76.7% | M14 melanoma 90.9%

Cc1ccc2nc(-c3ccc(N=Cc4ccccc4O)cc3)sc2c1
inactive: NCI-H23 lung 84.4% | NCI-H226 lung 70.7% | NCI-H322M lung 82.8% | HOP-62 NSCLC 77.9% | NCI-H460 lung 104% | HOP-92 NSCLC 78.1% | A549/ATCC NSCLC 71.9% | 786-0 renal 77.5% | COLO 205 colon 140% | DU-145 prostate 96.8% | K-562 leukemia 84.8% | MALME-3M melanoma 90.3% | MDA-MB-231 breast 62.2% | RXF 393 renal 83.4% | SF-268 CNS 97.7% | SF-295 CNS 109% | SF-539 CNS 89.3% | UACC-257 melanoma 78.8% | M14 melanoma 78.4%

CCN(C(=O)Nc1ccccc1Cl)c1ccccc1
inactive: NCI-H23 lung 101% | NCI-H226 lung 107% | NCI-H322M lung 109% | HOP-62 NSCLC 111% | NCI-H460 lung 108% | HOP-92 NSCLC 101% | A549/ATCC NSCLC 100% | 786-0 renal 112% | COLO 205 colon 113% | DU-145 prostate 109% | K-562 leukemia 93.9% | MALME-3M melanoma 100% | MDA-MB-231 breast 109% | RXF 393 renal 115% | SF-268 CNS 109% | SF-539 CNS 104% | UACC-257 melanoma 102% | M14 melanoma 111%

Cn1/c(=N\N=C\c2ccccc2OCCO)sc2ccccc21
inactive: NCI-H23 lung 101% | NCI-H226 lung 88.3% | NCI-H322M lung 80.7% | HOP-62 NSCLC 106% | NCI-H460 lung 101% | HOP-92 NSCLC 82.5% | A549/ATCC NSCLC 102% | 786-0 renal 115% | COLO 205 colon 91% | DU-145 prostate 109% | K-562 leukemia 76.7% | MALME-3M melanoma 80.2% | MDA-MB-231 breast 72.1% | RXF 393 renal 102% | SF-268 CNS 94.1% | SF-295 CNS 94% | SF-539 CNS 92.9% | UACC-257 melanoma 121% | M14 melanoma 103%

NNC(=O)CCCCl
inactive: NCI-H23 lung 97.7% | NCI-H226 lung 98.7% | NCI-H322M lung 107% | HOP-62 NSCLC 107% | NCI-H460 lung 111% | HOP-92 NSCLC 137% | A549/ATCC NSCLC 100% | 786-0 renal 108% | COLO 205 colon 118% | DU-145 prostate 108% | K-562 leukemia 105% | MDA-MB-231 breast 104% | RXF 393 renal 96.6% | SF-268 CNS 102% | SF-295 CNS 102% | SF-539 CNS 106% | UACC-257 melanoma 105% | M14 melanoma 100%

S=C=Nc1ccc2ccccc2c1
inactive: NCI-H23 lung 96.9% | NCI-H226 lung 101% | NCI-H322M lung 109% | HOP-62 NSCLC 98.3% | NCI-H460 lung 105% | HOP-92 NSCLC 79% | NCI-H522 lung 97.3% | A549/ATCC NSCLC 100% | COLO 205 colon 111% | DU-145 prostate 107% | K-562 leukemia 96% | MALME-3M melanoma 102% | MDA-MB-231 breast 117% | RXF 393 renal 110% | SF-268 CNS 108% | SF-295 CNS 108% | SF-539 CNS 99.9% | UACC-257 melanoma 99.7% | M14 melanoma 103%

COC1OC(C(O)C(O)CO)C(O)C(O)C1O (stereo not given)
inactive: NCI-H23 lung 106% | NCI-H226 lung 93.4% | NCI-H322M lung 98.1% | HOP-62 NSCLC 88.5% | NCI-H460 lung 106% | HOP-92 NSCLC 101% | NCI-H522 lung 111% | A549/ATCC NSCLC 97.3% | COLO 205 colon 111% | DU-145 prostate 118% | K-562 leukemia 104% | MALME-3M melanoma 101% | RXF 393 renal 98% | SF-268 CNS 103% | SF-295 CNS 100% | SF-539 CNS 97.5% | UACC-257 melanoma 95.6% | M14 melanoma 97.4%

O=C(OCc1ccccc1)n1nnc2ccccc21
inactive: NCI-H23 lung 115% | NCI-H226 lung 108% | NCI-H322M lung 105% | HOP-62 NSCLC 110% | NCI-H460 lung 109% | HOP-92 NSCLC 116% | A549/ATCC NSCLC 102% | 786-0 renal 98.7% | COLO 205 colon 111% | DU-145 prostate 112% | K-562 leukemia 107% | MDA-MB-231 breast 96.6% | RXF 393 renal 113% | SF-268 CNS 104% | SF-295 CNS 99.2% | SF-539 CNS 105% | UACC-257 melanoma 97.2% | M14 melanoma 98.7%
